Assay results from PubChem BioAssay (Tox21).
Inconclusive results are not listed. The source made the active and inactive calls. Unless noted, calls follow the shape of the dose curve; as a rule, active = well fitted curve in the direction sought with a large enough effect in the repeat runs; inconclusive = weak or mixed curves; inactive = no such curve, though single readings can be large; an effect the other way counts as inactive or inconclusive.

Experiments:
[1] = qHTS assay to identify small molecule antagonists of the estrogen related receptor (ERR) signaling pathway from Tox21 library - cell viability counter screen (AID 1224834); also: nearly all actives have a fitted effect of over 30% in size
In short: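 Counter screen run in ERR cells (2,000 cells/well): cells pre-incubated 6 h, then treated with compounds for 17.5 h at 37 C. Fluorescence was read 30 min after CellTiter-Fluor addition.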

[2] = molecular target: Luciferin 4-monooxygenase (Photinus pyralis) (UniProt P08659); assay: qHTS assay to identify small molecule inhibitors of firefly luciferase (AID 1224835); also: series mostly up to about 120 µM; nearly all actives have a fitted effect of over 25% in size
Chain of Luciferin 4-monooxygenase (Photinus pyralis) (P08659 whole entry, looked up): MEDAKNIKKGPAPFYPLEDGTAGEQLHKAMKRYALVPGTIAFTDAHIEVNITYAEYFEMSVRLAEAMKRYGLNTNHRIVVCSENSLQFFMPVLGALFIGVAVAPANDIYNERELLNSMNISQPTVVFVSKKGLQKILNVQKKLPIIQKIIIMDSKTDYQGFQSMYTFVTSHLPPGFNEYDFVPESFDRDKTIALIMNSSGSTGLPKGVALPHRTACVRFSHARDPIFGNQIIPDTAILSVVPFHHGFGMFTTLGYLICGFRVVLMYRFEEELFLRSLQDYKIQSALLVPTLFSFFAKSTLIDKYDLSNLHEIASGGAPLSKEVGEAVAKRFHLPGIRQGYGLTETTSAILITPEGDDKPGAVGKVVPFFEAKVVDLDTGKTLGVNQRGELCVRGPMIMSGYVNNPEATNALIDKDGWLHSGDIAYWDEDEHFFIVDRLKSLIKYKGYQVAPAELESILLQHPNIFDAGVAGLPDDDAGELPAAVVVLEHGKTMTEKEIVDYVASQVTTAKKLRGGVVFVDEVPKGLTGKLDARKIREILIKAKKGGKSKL
In short: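 Quantitative HTS format; KM concentrations of both substrates. Purified P. pyralis FLuc activity quantified from luminescence images.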

[3] = qHTS assay to identify small molecule agonists of the constitutive androstane receptor (CAR) signaling pathway - cell viability counter screen (AID 1224836); also: series mostly up to about 92 µM; nearly all actives have a fitted effect of over 45% in size
In short: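 HepG2-CYP2B6-hCAR, 2500 cells/well, 4 h pre-incubation; cpd 15 conc + PK11195 0.75 uM final; 23 h, 37 C/5% CO2; CellTiter-Fluor, fluorescence.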

[4] = qHTS assay to identify small molecule antagonists of the constitutive androstane receptor (CAR) signaling pathway - cell viability counter screen (AID 1224837); also: series mostly up to about 92 µM; nearly all actives have a fitted effect of over 45% in size
In short: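 CITCO at 50 nM final was added alongside compounds (15 concentrations) to double-stable hCAR/CYP2B6-2.2kb HepG2 cells. Following 23 hr at 37 C, cell viability was quantified by CellTiter-Fluor fluorescence intensity.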

[5] = qHTS assay to identify small molecule antagonists of the estrogen related receptor signaling pathway with the pleiotropic PPARgamma coactivator (PGC) from Tox21 10K library - cell viability counter screen (AID 1224840; active = well fitted cell-killing curve with a large enough effect in the repeat runs, not every such curve was filed as active; also: nearly all actives have a fitted effect of over 40% in size)
In short: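 Readout: fluorescence intensity from CellTiter-Fluor after 30 min at 37 C/5% CO2. Preceded by 17.5 h treatment of PGC/ERR cells with DMSO-dissolved compounds, added 6 h post-seeding.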

[6] = qHTS assay to identify small molecule antagonists of the estrogen related receptor signaling pathway with the pleiotropic PPARgamma coactivator (PGC) from Tox21 10K library (AID 1224841; call rule not given here; also: actives are mostly falling curves and most rising ones were filed inactive; nearly all actives have a fitted effect of over 50% in size; also: potency is read from the fitted curve at half-maximal effect)
In short: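 One-Glo luminescence, measured after half an hour at room temperature, quantified reporter output of PGC/ERR cells. These had been plated at 2,000 per well, incubated 6 h, dosed with compounds in DMSO, then kept 18 h at 37 C.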

[7] = qHTS assay to identify small molecule agonists of the estrogen related receptor signaling pathway with the pleiotropic PPARgamma coactivator (PGC) from Tox21 10K library (AID 1224842); also: nearly all actives have a fitted effect of over 15% in size
In short: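 PGC/ERR reporter cells (NTP line) were seeded 2,000 per well, rested 6 h at 37 C/5% CO2, then pin-dosed with compounds in DMSO for 18 h at 37 C; luciferase read by One-Glo luminescence after 30 min at room temperature.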

[8] = molecular target: Thyrotropin receptor (Homo sapiens) (UniProt P16473); assay: qHTS assay to identify small molecule agonists of the thyroid stimulating hormone receptor (TSHR) signaling pathway (AID 1224843; calls by dose curve; also: nearly all actives have a fitted effect of over 45% in size)
Chain of Thyrotropin receptor (Homo sapiens) (P16473 whole entry, looked up): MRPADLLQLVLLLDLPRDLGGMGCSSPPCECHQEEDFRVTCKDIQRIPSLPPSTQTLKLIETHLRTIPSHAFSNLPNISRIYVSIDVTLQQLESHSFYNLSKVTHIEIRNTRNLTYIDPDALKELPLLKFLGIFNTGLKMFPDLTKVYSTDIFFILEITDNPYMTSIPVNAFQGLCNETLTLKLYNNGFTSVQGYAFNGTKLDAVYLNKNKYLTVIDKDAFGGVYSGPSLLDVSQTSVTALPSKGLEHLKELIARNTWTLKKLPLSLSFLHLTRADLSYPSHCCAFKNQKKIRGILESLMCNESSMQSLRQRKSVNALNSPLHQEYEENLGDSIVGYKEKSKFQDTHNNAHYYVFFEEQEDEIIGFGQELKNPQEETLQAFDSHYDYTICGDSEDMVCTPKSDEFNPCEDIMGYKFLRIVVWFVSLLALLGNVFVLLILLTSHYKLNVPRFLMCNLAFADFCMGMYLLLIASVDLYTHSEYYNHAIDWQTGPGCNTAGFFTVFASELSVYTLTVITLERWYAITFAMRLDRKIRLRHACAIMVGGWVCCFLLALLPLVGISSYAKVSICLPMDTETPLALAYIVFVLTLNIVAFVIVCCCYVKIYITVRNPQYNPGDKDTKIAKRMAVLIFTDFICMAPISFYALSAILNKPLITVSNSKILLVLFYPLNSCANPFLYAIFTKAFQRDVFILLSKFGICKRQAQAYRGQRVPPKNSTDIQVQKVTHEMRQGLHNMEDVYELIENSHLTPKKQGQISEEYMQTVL
In short: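 Using 15 concentrations per compound in triplicate, cAMP production was monitored in TSHR-HEK293 cells after 30 min compound incubation at RT; HTRF reagents followed, with fluorescence intensity recorded after 1 h.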

[9] = qHTS assay to identify small molecule agonists of the hypoxia (HIF-1) signaling pathway - cell viability counter screen (AID 1224844; calls by dose curve; also: nearly all actives have a fitted effect of over 50% in size)
In short: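 In this counter screen, HRE-bla ME-180 cell viability after 17 hrs of compound exposure at 37C was read by CellTiter-Glo luminescence, multiplexed with the beta-lactamase reporter measurement.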

[10] = qHTS assay to identify small molecule agonists of H2AX (AID 1224845; active = well fitted activation curve with a large enough effect in the signal ratio in the repeat runs, not every such curve was filed as active; the % refers to the signal ratio; also: potency is read from the fitted curve at half-maximal effect)
In short: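 Wild-type CHO-K1 cells plated overnight, then exposed 3 hr at 37C to compounds at 15 concentrations (0.76% DMSO). Lysed, then HTRF anti-pH2AX(S139)-cryptate/anti-H2AX-d2 detection after 24 hr at room temperature; emissions 665 and 620 nm.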

[11] = qHTS assay to identify small molecule agonists of the hypoxia (HIF-1) signaling pathway (AID 1224846; active = well fitted activation curve with a large enough effect in the signal ratio in the repeat runs, not every such curve was filed as active; the % refers to the signal ratio)
In short: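 ME-180 HRE-bla reporter cells; compounds in DMSO, 17 h at 37C; read-out beta-lactamase via CCF4-AM FRET.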

[12] = qHTS assay to identify small molecule agonists of H2AX - cell viability counter screen (AID 1224847; calls by dose curve; also: top concentration of the series differs between compounds; nearly all actives have a fitted effect of over 30% in size)
In short: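 Cells plated first: CHO-K1, 1000 per well in 10% FBS medium, incubated overnight at 37C. Then 15-point compound titration added (final DMSO 0.76%) for 3 hr. Finally CellTiter-Glo added and luminescence read.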

[13] = qHTS assay to identify small molecule antagonists of the estrogen related receptor (ERR) signaling pathway from Tox21 library (AID 1224848); also: nearly all actives have a fitted effect of over 50% in size
In short: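 Tox21 10K compounds in DMSO tested for ERR pathway antagonism in NTP's ERR cell line; 18 h, 37 C exposure; ONE-Glo luminescence.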

[14] = qHTS assay to identify small molecule agonists of the estrogen related receptor (ERR) signaling pathway from Tox21 library (AID 1224849; calls by dose curve; also: nearly all actives have a fitted effect of over 15% in size)
In short: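 Luciferase activity in ERR pathway reporter cells served as the agonist readout; exposure lasted 18 h at 37 C, with ONE-Glo detection after 30 min at room temperature.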

[15] = qHTS RealTime-Glo MT Cell Viability Assay in HepG2 cells - 24 hour (AID 1224867); also: nearly all actives have a fitted effect of over 50% in size
In short: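 Cells + NanoLuc/prosubstrate dispensed (600 cells/well) → 5 h at 37 C/5% CO2 → compounds in DMSO transferred → 40 h incubation at 37 C, luminescence read at 0, 8, 16, 24, 32, 40 h.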

[16] = A CellTox Green Cytotoxicity Assay to monitor cytotoxicity in HEK293 cells - 0 hour (AID 1224869); also: nearly all actives have a fitted effect of over 50% in size
In short: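 Real-time, in one plate: 600 HEK293 cells/well with dead-cell DNA dye, pinned compound after 5 h, 37 C incubation over 40 h; viable cells give no appreciable fluorescence.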

[17] = qHTS RealTime-Glo MT Cell Viability Assay in HepG2 cells - 40 hour (AID 1224870); also: nearly all actives have a fitted effect of over 50% in size; also: potency is read from the fitted curve at half-maximal effect
In short: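 HepG2 cells mixed with RealTime-Glo MT reagents (NanoLuc plus cell-permeant prosubstrate) were seeded at 600 cells/well, incubated 5 h at 37 C/5% CO2, then pinned with compounds in DMSO; nonlytic luminescence tracked viability during 40 h treatment.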

[18] = molecular target: Nuclear receptor subfamily 1 group I member 3 (Homo sapiens) (UniProt Q14994); assay: qHTS assay to identify small molecule antagonists of the constitutive androstane receptor (CAR) signaling pathway (AID 1224838); also: nearly all actives have a fitted effect of over 40% in size
Chain of Nuclear receptor subfamily 1 group I member 3 (Homo sapiens) (Q14994 whole entry, looked up): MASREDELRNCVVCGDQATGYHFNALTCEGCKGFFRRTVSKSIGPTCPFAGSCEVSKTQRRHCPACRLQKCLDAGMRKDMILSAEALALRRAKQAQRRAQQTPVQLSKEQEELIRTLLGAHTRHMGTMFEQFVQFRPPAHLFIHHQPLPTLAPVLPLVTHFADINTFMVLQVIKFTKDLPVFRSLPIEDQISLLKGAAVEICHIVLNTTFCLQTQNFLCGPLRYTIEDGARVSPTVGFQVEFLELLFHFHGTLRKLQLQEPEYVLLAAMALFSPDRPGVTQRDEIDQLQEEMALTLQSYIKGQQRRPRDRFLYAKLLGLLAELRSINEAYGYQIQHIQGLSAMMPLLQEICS
In short: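 Inhibition of CITCO-driven (50 nM final) CYP2B6 reporter expression is measured in HepG2 cells stably carrying hCAR. Fifteen compound concentrations are applied for 24 h at 37 C, followed by luciferase luminescence.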

[19] = molecular target: Nuclear receptor subfamily 1 group I member 3 (Homo sapiens) (UniProt Q14994); assay: qHTS assay to identify small molecule agonists of the constitutive androstane receptor (CAR) signaling pathway (AID 1224839); also: series mostly up to about 92 µM; nearly all actives have a fitted effect of over 15% in size
In short: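 HepG2-CYP2B6-hCAR cells, 2500/well, 4 h pre-incubation; compounds 15 conc.; PK11195 0.75 uM final; 24 h, 37 C/5% CO2; ONE-Glo luciferase read.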

[20] = qHTS RealTime-Glo MT Cell Viability Assay in HEK293 cells - 32 hour (AID 1224868)
In short: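 Tox21 10K qHTS, HEK293, 600 cells/well, RealTime-Glo reagent co-dispensed with cells; 5 h preincubation, compound by pintool, 37 C, luminescence at 0–40 h.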

Measured: Potency

FB(F)F
active: [6] 45.4 µM
not listed: [18] | [19] | [20]
inactive: all other assays above

[K+]
active: [17] 34.7 µM
not listed: [5] | [6] | [7] | [8] | [12] | [13] | [14] | [15]
inactive: all other assays above

CC(=O)N[C@H]1[C@H]([C@H](O)[C@H](O)CO)OC(C(=O)O)=C[C@@H]1N=C(N)N
not listed: [6] | [7] | [12] | [13] | [14] | [17] | [18] | [19]
inactive: all other assays above

Nc1ccn([C@@H]2O[C@H](CO)[C@@H](O)[C@@H]2O)c(=O)n1
active: [10] 20.1 µM
not listed: [8] | [18]
inactive: all other assays above

C=CN1CCCCCC1=O
not listed: [6] | [7] | [13] | [14] | [18] | [19]
inactive: all other assays above

CCOCC(C)O (stereo not given)
not listed: [8] | [15] | [17] | [18] | [19] | [20]
inactive: all other assays above

N[C@H](C(=O)O)[C@@H](O)c1ccc(O)c(O)c1
not listed: [6] | [7] | [10] | [13] | [14] | [18] | [19]
inactive: all other assays above

C=CC(=O)OCCCl
not listed: [6] | [7] | [8] | [13] | [14] | [17] | [18] | [19]
inactive: all other assays above

O=CN(CCO)CCO
not listed: [8] | [10] | [18] | [19]
inactive: all other assays above

CCCc1ncc(C[n+]2ccccc2C)c(N)n1
not listed: [6] | [7] | [8] | [11] | [13] | [14] | [18] | [19]
inactive: all other assays above

CNCCO
inactive: [1] | [2] | [3] | [4] | [5] | [9] | [10] | [11] | [15] | [20] | [16]

O=S(=O)(O)c1cccc(S(=O)(=O)O)c1
not listed: [2] | [12]
inactive: all other assays above

CC(N)C12CC3CC(CC(C3)C1)C2 (stereo not given)
not listed: [3] | [6] | [7] | [8] | [13] | [14] | [18] | [19]
inactive: all other assays above

C1CCC2=NCCCN2CC1
not listed: [2] | [6] | [7] | [13] | [14]
inactive: all other assays above

CC[N+](C)(CC)CCOC(=O)C1c2ccccc2Oc2ccccc21
inactive: [1] | [2] | [3] | [4] | [8] | [9] | [12] | [16] | [17]
